TDP1 inh – inhibitors of human tyrosyl-DNA phosphodiesterase TDP1 | Potency, µM (top dose mostly 130 µM), for inactives: top-dose activity change, negative = inhibition, hits mostly inhibitors | Q9NUW8 | AID 485290 | 0.28% of 350,000 active | recombinant TDP1, AlphaScreen DNA substrate cleavage; further: potency means the concentration at half of the fitted maximal effect; nearly all actives have a fitted effect of over 40% in size
Target sequence (Q9NUW8 whole entry, looked up): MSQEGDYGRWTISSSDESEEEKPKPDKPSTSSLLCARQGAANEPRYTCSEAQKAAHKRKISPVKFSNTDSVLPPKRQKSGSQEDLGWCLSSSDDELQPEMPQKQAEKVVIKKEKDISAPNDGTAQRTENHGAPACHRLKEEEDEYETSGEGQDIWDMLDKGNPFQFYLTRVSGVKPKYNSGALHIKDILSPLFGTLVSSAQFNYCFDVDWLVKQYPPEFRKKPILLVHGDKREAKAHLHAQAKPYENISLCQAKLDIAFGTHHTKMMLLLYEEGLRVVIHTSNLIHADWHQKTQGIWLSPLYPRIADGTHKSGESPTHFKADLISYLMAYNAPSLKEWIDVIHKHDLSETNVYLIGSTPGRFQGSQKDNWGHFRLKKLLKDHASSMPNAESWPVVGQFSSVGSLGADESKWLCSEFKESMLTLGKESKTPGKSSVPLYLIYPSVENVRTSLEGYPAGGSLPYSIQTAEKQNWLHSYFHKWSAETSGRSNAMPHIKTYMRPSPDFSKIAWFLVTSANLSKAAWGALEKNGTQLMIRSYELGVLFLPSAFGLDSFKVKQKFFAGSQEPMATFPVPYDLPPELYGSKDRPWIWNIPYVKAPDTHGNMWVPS
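Steps: enzyme plus compound, 15 min RT; add biotin/phosphotyrosine-FITC oligonucleotide (15 nM final), react 5 min; add donor/acceptor beads (10 ug/ml final), 10 min; read AlphaScreen. Tdp1 at 1 nM final.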
ELG1 repair inh – blocks ELG1-dependent DNA repair in HEK293T cells. 2.3% of 330,000 active. Potency, µM (top dose mostly 46.1 µM), inactives show at the highest dose activity change, negative = inhibition, most hits filed as inhibitors. HEK293T ELG1-luciferase reporter, luminescence, 16 h; DNA damage induced by 5-fluorouridine; further: potency means the concentration at half of the fitted maximal effect; nearly all actives have a fitted effect of over 55% in size
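Cells (2,000 per well) received 5-fluorouridine plus test compound or DMSO and were incubated 16 hr at 37 °C, 5% CO2. Luciferase activity was read by luminescence 30 min after ONE-Glo addition; signal suppression marked inhibition of damage-induced ELG1 function.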
Giardia kill – Giardia lamblia killing; Giardia lamblia trophozoite viability; activity change, % at 7.66 µM, hits read low; 0.15% of 340,000 active; in the data active means activity change below about -80%; inconclusive means between about -30% and that limit;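 further: parasites exposed to compound for two days anaerobically before the ATP read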
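Trophozoite viability was measured as ATP-dependent luminescence, read 15-30 min after reagent addition. Before that, parasites at 100 cells/well were exposed to compounds for 48 h, anaerobically, at 37 deg C.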
TDP1 cell CPT – DT40-hTDP1 cell growth loss with CPT. chicken DT40 Tdp1-/-;hTDP1 cells + 20 nM CPT, ATP luminescence, 48 h. Potency, µM (doses to about 46.2 µM), without a hit: top-dose activity change, negative = growth inhibition, hits mostly inhibitors. 12% of 420,000 active; further: potency means the concentration at half of the fitted maximal effect; nearly all actives have a fitted effect of over 55% in size
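Chicken DT40 Tdp1-/- cells complemented with human TDP1, 400 cells/well, exposed to compounds plus 20 nM camptothecin for at least 48 h at 37 C; viability read as ATP content by CellTiter-Glo luminescence.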
IL1B secr inh – inhibitors of inflammasome signaling (IL-1 beta secretion) | AID 743279 | THP-1 LPS/ATP IL-1B secretion, AlphaLISA, 16 h; hits give low values | activity change, % at 57.5 µM | 4.7% of 360,000 active; in the data active means activity change below about -50%; inconclusive means mostly about -30% to -49%
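THP-1 cells pretreated 1 hr with compounds (up to 57.5 uM final), then stimulated with LPS (250 ng/mL final) plus ATP (1.25 mM final); secreted IL-1B measured by AlphaLISA after 16 hr, decreased signal indicating inhibition.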
DT40 TDP1 no CPT – qHTS for Inhibitors of human tyrosyl-DNA phosphodiesterase 1 (TDP1): qHTS in cells in absence of CPT | DT40 Tdp1-/- hTDP1 cells, no CPT, ATP luminescence, 48 h | Potency, µM (doses to about 46.2 µM), without a hit: top-dose activity change, negative = growth inhibition, usual class: inhibitors | 15% of 420,000 active | AID 686978, 2013; further: potency means the concentration at half of the fitted maximal effect; nearly all actives have a fitted effect of over 55% in size
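Compound effects on proliferation are scored in DT40 Tdp1-/-;hTDP1 cells in the absence of CPT. ATP levels (CellTiter-Glo luminescence) are recorded after a ≥48 hr, 37 °C incubation.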
An asterisk follows results filed as active; ? = inconclusive; · = not tested or not shown; [ ] = another dose, or the depositor's remark. A selection: hits, their analogues and other compounds. The true share with any hit is near 19%. Unless noted, the call rests on the fitted dose curve; in most records, active means well fitted curve in the direction sought with a large enough effect; inconclusive means small, poorly fitted or top-dose-only effect, or another doubt; inactive means no such curve, though single readings can be large; an effect the other way counts as inactive or inconclusive. On the % scale 0 is the no-effect control and ±100 the full control effect.

SMILES	TDP1 inh	ELG1 repair inh	Giardia kill	TDP1 cell CPT	IL1B secr inh	DT40 TDP1 no CPT
Cc1cc(N2CCC(C)CC2)nc2ccc(NC(=O)/C=C/c3cccc(Cl)c3)cc12	5.9%	·	·	6.51µM*	·	4.11µM*
CN[C@H](CC(C)C)C(=O)N[C@H]1C(=O)N[C@@H](CC(N)=O)C(=O)N[C@H]2C(=O)N[C@H]3C(=O)N[C@H](C(=O)N[C@H](C(=O)O)c4cc(O)cc(O)c4-c4cc3ccc4O)[C@H](O)c3ccc(c(Cl)c3)Oc3cc2cc(c3O[C@@H]2O[C@H](CO)[C@@H](O)[C@H](O)[C@H]2O[C@H]2C[C@](C)(N)[C@H](O)[C@H](C)O2)Oc2ccc(cc2Cl)[C@H]1O	6.1%[56.1 µM]	·	·	·	·	·
CC(=O)O[C@@]1(C(C)=O)CCC2C3C=C(Cl)C4=CC(=O)CC[C@]4(C)C3CC[C@]21C (stereo partly specified)	14.1%[56.1 µM]	·	·	?	·	?
C=C/C(C)=C/CC1C(=C)CCC2C(C)(C(=O)O)CCCC12C (stereo unspecified)	·	-3.4%	1.8	5.5%	9.4	3.6%
Cc1cccc(C)c1NC(=O)C(c1ccccc1)N1CCN(c2ccc(C(F)(F)F)cn2)CC1 (stereo unspecified)	·	·	·	23.1µM*	0.0	?
Cc1ccc(C(C)C)c(OCc2ccc(C(=O)N/N=C/c3ccc(O)cc3O)cc2)c1	8.2%	?	11.3	?	50.9	18.4µM*
COc1ccc(CN2CCNC(=O)C2CC(=O)N(C)C2CCCCC2)cc1OC (stereo unspecified)	·	·	·	3.5%	-9.5	11.3%
COc1ccc(OC)c(NC(=O)CSc2nnc3ccc4ccccc4n23)c1	7.8%	·	·	?	·	20.6µM*
COc1ccc(NS(=O)(=O)c2cc(N)ccc2N2CCCC2)cc1	6.1%	-21.7%	9.8	?	-0.9	?
COc1ccc(C)cc1NC(=O)NCc1cccn1Cc1ccccc1	4.5%	·	·	-18.7%	·	?
Cc1ccc(N=C2C(=S)N(c3ccc(C)cc3)C(=N)N2/N=C/c2ccc(Cl)cc2)cc1	2.5%	?	8.2	25.9µM*	?	25.9µM*
COC(=O)c1cc(NC(=O)Cc2ccccc2[N+](=O)[O-])cc(C(=O)OC)c1	3.2%	-22.6%	19.0	-15.7%	25.8	-10.8%
CSCC[C@H](NC(=O)N1CCn2c1nc1ccccc12)C(=O)NCc1ccco1	-4.7%	3.2%	3.6	?	?	3.6%
COC(=O)N1C(=O)[C@](c2ccsc2)(C(C)C)N1C(=O)OC	·	?	5.5	14.6µM*	-98.8*	?
c1ccc(COc2ncnc3c2ncn3CCCNC2CCN(Cc3ccccc3)CC2)cc1	·	·	·	7.31µM*	?	4.11µM*
COc1ccc(/C=N/NC(=O)c2ccc3nc[nH]c3c2)c(OC)c1OC	8.7%	-1.3%	-8.7	-2.2%	-8.1	6.6%
CCOC(=O)c1cnc2sc3c(n2c1=O)CCCC3	8.3%	-14.0%	-4.0	25.9µM*	-0.5	14.6µM*
COc1ccccc1C(=O)Nc1ccccc1N1CCN(C(=O)c2ccc(Cl)cc2)CC1	1.6%	14.6µM*	31.0	14.6µM*	-12.7	16.4µM*
CCOC(=O)c1c(NC(=O)CSc2nc3ccccc3s2)sc(C(C)=O)c1C	0.0%	?	-7.7	7.31µM*	10.8	16.4µM*
COC(=O)c1ccc(N2C(=O)Nc3ccccc3N2O)cc1	5.9%	3.9%	45.6	2.3%	0.0	7.5%
O=C(Nc1cccc2c1CCCC2)c1cc(C2CCCCN2C(=O)c2cccs2)on1 (stereo unspecified)	·	·	·	8.2µM*	17.2	8.2µM*
COc1ccc(NS(=O)(=O)c2cc(NC(=O)C3=NN(c4ccccc4)C(=O)CC3)ccc2OC)cc1	0.5%	?	-1.7	?	-7.7	0.184µM*
Cc1cc(C)cc(OCC(=O)OCC(=O)NC2CCCCCCC2)c1	-3.2%	8.6%	1.9	-0.3%	-0.7	-3.6%
CCc1nc2c(OCCc3cccc(OC)c3)cccn2c1N(C)C(=O)c1cccs1	·	·	·	20.6µM*	-1.2	?
CCOC(=O)c1c(C)[nH]c(C)c1S(=O)(=O)N1CCC(C(=O)NCc2ccccc2)CC1	2.6%	·	·	0.3%	·	3.6%
SMILES	TDP1 inh	ELG1 repair inh	Giardia kill	TDP1 cell CPT	IL1B secr inh	DT40 TDP1 no CPT
Cc1ccc(C)c(N2CCN(CCCNC(=O)c3cnn(-c4cccc(Cl)c4)c3C3CCN(C(=O)OC(C)(C)C)CC3)CC2)c1	5.3%	·	·	4.61µM*	·	5.8µM*
CCc1ccc(NS(=O)(=O)c2ccc(OC)c(C)c2)cc1	3.9%	-2.1%	-11.7	?	6.3	23.1µM*
CC(C)Cc1ccc(S(=O)(=O)Nc2cc3c(cc2N2CCOCC2)n(C)c(=O)c(=O)n3C)cc1	1.9%	·	·	?	·	?
O=C(COc1cccc(C(F)(F)F)c1)NCC(c1ccco1)N1CCCCC1 (stereo unspecified)	0.9%	1.1%	-5.5	?	?	?
COc1ccc2c(=O)c3c(=O)n(-c4ccccc4)c(-c4ccc(C)cc4)nc3oc2c1	-2.5%	?	25.9	-24.5%	59.6	18.4µM*
CCOC(=O)c1c(C)oc2nc(C)nc(NCC3CCN(Cc4cc(C)ccc4C)CC3)c12	0.0%	·	·	-9.2%	·	-19.9%
COc1ccc(C(=O)NCC(c2cccnc2)N2CCN(c3ccc(F)cc3)CC2)cc1 (stereo unspecified)	10.4%	·	·	14.6µM*	·	10.3µM*
O=C(NCc1ccc(F)cc1)c1cc(C2CCCN(C(=O)c3ccc4ccccc4c3)C2)on1 (stereo unspecified)	·	·	·	16.4µM*	-17.0	16.4µM*
CC1CCN(C(=O)COC(=O)/C=C/c2ccco2)CC1	20µM*	?	-20.2	12.8%	6.5	?
Cc1cccc(NS(=O)(=O)c2ccc3oc(=O)c4ncn(C)c4c3c2)c1C	2.8%	·	·	-4.6%	·	-6.9%
COc1ccc(/C=N/NC(=O)CCSc2nc3ccccc3s2)cc1OC	6.8%	?	-7.4	13µM*	-20.0	29.1µM*
CC(=O)Nc1cccc(C(=O)/C=C/c2ccc(Br)cc2)c1	0.0%	?	18.9	3.26µM*	-107.0*	4.61µM*
CCOC(=O)C1=C(COC(=O)/C=C/c2ccc(OC)cc2)NC(=O)NC1C (stereo unspecified)	-1.7%	?	-6.7	9.2µM*	-3.2	20.6µM*
CN(C)c1ccc(-c2nccc(NCc3cccs3)n2)cc1	·	·	·	20.6µM*	·	23.1µM*
Cc1cccc(-n2c3nc(=O)n(C)c(=O)c-3cc3ccc(Cl)cc32)c1C	0.0%	·	·	-4.5%	·	?
CC(C)(C)OC(=O)N(CCc1ccccc1)Cc1ccccc1OCc1ccc(NC(=O)C2CCCC2)cc1	·	·	0.7	?	-27.2	?
S=C(NCc1ccco1)Nc1cccc(Cl)c1	11.6%	-3.5%	10.1	-11.6%	0.0	?
O=C(C1CCN(S(=O)(=O)c2cc(Cl)ccc2Cl)CC1)N1CCOCC1	3.6%	-3.2%	-5.9	-11.4%	-57.1*	-3.7%

Screening results as filed in PubChem.
